Test results: PubChem BioAssay (NCATS)
Results filed as inconclusive are left out. Calls of active or inactive are those of the source. The call rests on the fitted dose curve; in most records, active means well fitted inhibition curve with a large enough effect; inconclusive means small, poorly fitted or top-dose-only effect; inactive means flat fitted curve, though single readings scatter.

What was measured:
Assay in all cases: qHTS profiling for inhibitors of Plasmodium falciparum proliferation (AID 504749); further: nearly all actives have a fitted effect of over 60% in size
Conditions in all cases: P. falciparum in erythrocytes, SYBR Green DNA, 72 h; series mostly up to 28.7 µM
7G8 = test system: 7G8
How it was run: (§1)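 Parasite proliferation within erythrocytes, 72 h exposure. Endpoint: SYBR Green I fluorescence after overnight lysis at room temperature. Controls: 0.29 uM artemisinin, DMSO.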

ATS95 = test system: ATS95
How it was run: as §1

C2A = test system: C2A
How it was run: as §1

CP215 = test system: CP215
How it was run: as §1

CP237 = test system: CP237
How it was run: as §1

CP238 = test system: CP238
How it was run: as §1

CP250 = test system: CP250
How it was run: as §1

CP256 = test system: CP256
How it was run: as §1

CP262 = test system: CP262
How it was run: as §1

CP266 = test system: CP266
How it was run: as §1

CP268 = test system: CP268
How it was run: as §1

CP269 = test system: CP269
How it was run: as §1

CP305 = test system: CP305
How it was run: as §1

CP325 = test system: CP325
How it was run: as §1

CP329 = test system: CP329
How it was run: as §1

CP335 = test system: CP335
How it was run: as §1

DIV30 = test system: DIV30
How it was run: as §1

Dd2 = test system: Dd2
How it was run: as §1

PAD = test system: PAD
How it was run: as §1

SC27B = test system: SC27B
How it was run: as §1
Potency means the concentration at half of the fitted maximal effect.

| Structure (SMILES) | Potency (7G8) | Potency (ATS95) | Potency (C2A) | Potency (CP215) | Potency (CP237) | Potency (CP238) | Potency (CP250) | Potency (CP256) | Potency (CP262) | Potency (CP266) | Potency (CP268) | Potency (CP269) | Potency (CP305) | Potency (CP325) | Potency (CP329) | Potency (CP335) | Potency (DIV30) | Potency (Dd2) | Potency (PAD) | Potency (SC27B) |
| --- | --- | --- | --- | --- | --- | --- | --- | --- | --- | --- | --- | --- | --- | --- | --- | --- | --- | --- | --- | --- |
| O=C(CC1NCCC[C@H]1O)Cn1cnc2cc(Br)c(Cl)cc2c1=O (stereo not given in full) | 1 µM (active) | 2 µM (active) | 3.16 µM (active) | 3.79 µM (active) | 3.55 µM (active) | 3.98 µM (active) | 2.82 µM (active) | 3.16 µM (active) | inactive | 3.79 µM (active) | 3.38 µM (active) | 2.69 µM (active) | 3.38 µM (active) | 3.38 µM (active) | 3.38 µM (active) | 0.601 µM (active) | 3.38 µM (active) | 708 nM (active) | 2.24 µM (active) | 11.2 µM (active) |
| CCCCC(=O)N(Cc1ccc(-c2ccccc2-c2nn[nH]n2)cc1)C(C(=O)O)C(C)C (stereo not given) | 11.2 µM (active) | inactive | inactive | inactive | inactive | inactive | inactive | inactive | inactive | inactive | inactive | inactive | inactive | inactive | inactive | 6.01 µM (active) | inactive | inactive | inactive | inactive |
